In the library only some 9% were active in any assay of this set; here they are far more common.
BAZ2B block: qHTS Assay for Inhibitors of BAZ2B | AlphaScreen BAZ2B-H3K14Ac peptide displacement | Potency, µM (doses to about 114 µM), without a hit: at the top dose activity change, negative = inhibition, hits mostly inhibitors | actives 4.4% (n = 360,000); also: % is scaled to controls: 0 for no effect and ±100 for the full control effect; nearly all actives have a fitted effect of over 60% in size
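AlphaScreen displacement of biotin-H3(5-23)K14Ac peptide (50 nM final) from BAZ2B (50 nM final) in PBS pH 7.4, 0.01% Tween-20; complex preformed 30 min RT, then compounds (top 110 uM) 30 min RT, beads 20 min dark.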
G9a inh: qHTS Assay for Inhibitors of Histone Lysine Methyltransferase G9a. AID 504332, 2011. actives 8.8% (n = 350,000). Potency, µM (doses to about 102 µM), without a hit: at the highest dose activity, negative = inhibition, most hits filed as inhibitors. Histone-lysine N-methyltransferase EHMT2 (Homo sapiens), Q96KQ7. G9a H3K9 monomethylation, AlphaScreen, 2 h; also: % is scaled to controls: 0 for no effect and ±100 for the full control effect; nearly all actives have a fitted effect of over 75% in size
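Signal arises when biotinylated H3K9 peptide, once monomethylated, bridges streptavidin donor and antibody-captured acceptor beads. Enzyme at 20 nM was preincubated 15 min with test compounds; peptide 500 nM and SAM 20 uM then reacted for 2 h.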
JMJD2A Tudor inh: qHTS Assay for Inhibitors of JMJD2A-Tudor Domain. Lysine-specific demethylase 4A (Homo sapiens), O75164. AlphaScreen JMJD2A-Tudor / H3K4me3 peptide binding. Potency, µM (titrated, usually from 114 µM), for the others: at the highest dose activity change, negative = inhibition, hits mostly inhibitors. actives 4.4% (n = 390,000); also: % is scaled to controls: 0 for no effect and ±100 for the full control effect; nearly all actives have a fitted effect of over 50% in size
HP1b chromo inh: HTS for Inhibitors of HP1-beta Chromodomain Interactions with Methylated Histone Tails; actives 0.56% (n = 390,000); AlphaScreen HP1-beta / biotin-H3K9me3 peptide binding; Chromobox protein homolog 1 (Homo sapiens), P83916; Potency, µM (doses to about 114 µM), without a hit: top-dose activity change, negative = inhibition, most hits filed as inhibitors; also: nearly all actives have a fitted effect of over 70% in size
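HP1-beta protein (50 nM final) preincubated 30 min at room temperature with biotinylated H3(1-18)K9me3 peptide (50 nM) in PBS pH 7.4, 0.01% Tween-20, then compound added for 30 min. AlphaScreen streptavidin donor/nickel chelate acceptor beads (10 ug/mL final), 30 min dark, luminescence read.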
PLK1 PBD inh: qHTS for Inhibitors of PLK1-PDB (polo-like kinase 1 - polo-box domain): Primary Screen; Plk1 PBD binding of FITC phosphopeptide, fluorescence polarization; Potency, µM, without a hit: max response, negative = inhibition, actives largely listed as inhibitors; actives 2.8% (n = 360,000); AID 720504, 2013; also: series mostly up to about 57 µM; % is scaled to controls: 0 for no effect and ±100 for the full control effect; nearly all actives have a fitted effect of over 65% in size
Target sequence (P53350 whole entry, looked up, the tested form may be a part): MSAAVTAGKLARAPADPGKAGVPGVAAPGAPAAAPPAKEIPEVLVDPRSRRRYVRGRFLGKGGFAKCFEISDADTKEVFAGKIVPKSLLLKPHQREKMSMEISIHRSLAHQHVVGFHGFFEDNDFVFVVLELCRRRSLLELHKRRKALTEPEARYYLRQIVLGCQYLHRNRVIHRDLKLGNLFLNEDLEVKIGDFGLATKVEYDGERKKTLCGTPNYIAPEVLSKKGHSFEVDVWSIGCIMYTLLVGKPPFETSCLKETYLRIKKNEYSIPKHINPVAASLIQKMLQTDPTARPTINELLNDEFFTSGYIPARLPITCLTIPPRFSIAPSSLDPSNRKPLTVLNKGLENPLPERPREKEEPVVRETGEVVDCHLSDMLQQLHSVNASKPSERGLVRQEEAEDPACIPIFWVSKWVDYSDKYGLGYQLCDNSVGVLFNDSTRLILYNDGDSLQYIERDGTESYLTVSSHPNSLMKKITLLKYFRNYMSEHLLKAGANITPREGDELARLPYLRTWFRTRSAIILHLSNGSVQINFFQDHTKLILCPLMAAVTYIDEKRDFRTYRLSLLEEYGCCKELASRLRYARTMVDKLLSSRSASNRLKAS
12-LOX inh: Primary qHTS assay for inhibitors of human arachidonate 12S-lipoxygenase (ALOX12): Round 2 | Potency, µM (doses to about 108 µM), for inactives: at the highest dose activity change, negative = inhibition, usual class: inhibitors | purified 12hLO, xylenol orange hydroperoxide absorbance | actives 1.1% (n = 580,000) | Polyunsaturated fatty acid lipoxygenase ALOX12 (Homo sapiens), P18054; also: % is scaled to controls: 0 for no effect and ±100 for the full control effect
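Purified human 12hLO at 150 nM in 25 mM Hepes, 0.01% Triton X-100, pH 7.0, preincubated 15 min at room temperature with compound. Reaction started with 40 uM arachidonic acid, 30 min at room temperature. Hydroperoxide measured by Fe-xylenol orange, 573/405 nm absorbance ratio.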
The depositor's hits bear a star; [ ] = remark or other dose. Calls follow the shape of the dose curve; as a rule, active = well fitted curve in the direction sought with a large enough effect; inconclusive = small, poorly fitted or top-dose-only effect, or another doubt; inactive = no such curve, though single readings can be large; an effect the other way counts as inactive or inconclusive. Potency is read from the fitted curve at half-maximal effect.

Screening O=C(OCCOC(=O)C12CC3CC(CC(Br)(C3)C1)C2)c1ccccc1 returned 12-LOX inh -1%.
For Cc1ccc2cc(C(=O)O)c(C)nc2c1 the results were BAZ2B block inconclusive, G9a inh 50µM*, JMJD2A Tudor inh -7%, HP1b chromo inh 33%, PLK1 PBD inh 1% and 12-LOX inh inconclusive.
For Cc1ccc(NC(=S)NCc2ccc3[nH]c4c(c3c2)CCCC4)cc1 the results were BAZ2B block 35µM*, G9a inh 45µM*, JMJD2A Tudor inh 50µM*, HP1b chromo inh inconclusive, PLK1 PBD inh -24% and 12-LOX inh inconclusive.
For CC(C)[C@H](NC(=O)OC(C)(C)C)c1nnc(S(=O)(=O)Cc2c(F)cccc2Cl)o1 the results were BAZ2B block 1%, G9a inh inconclusive, JMJD2A Tudor inh 5%, HP1b chromo inh 48%, PLK1 PBD inh 9.5µM* and 12-LOX inh 19%.
COc1ccc(NS(=O)(=O)c2cc(NC(=O)c3cccnc3Cl)ccc2N2CCCC2)cc1 was read as BAZ2B block -30%, G9a inh 45µM*, JMJD2A Tudor inh inconclusive, HP1b chromo inh 17%, PLK1 PBD inh -2% and 12-LOX inh inconclusive.
O=C(Cc1cccs1)OCC(=O)c1ccco1 was read as BAZ2B block inconclusive, G9a inh 50µM*, JMJD2A Tudor inh 79µM*, HP1b chromo inh inconclusive, PLK1 PBD inh inconclusive and 12-LOX inh 12%.
For Cc1ccc(S(=O)(=O)N(C)C)cc1NC(=O)COC(=O)Cc1ccc(Br)cc1 the results were G9a inh -1%, JMJD2A Tudor inh inconclusive, HP1b chromo inh -21%, PLK1 PBD inh 19µM* and 12-LOX inh inconclusive.
For Nc1ccc(C(=O)O)cc1CCCC(=O)O the results were 12-LOX inh -7%.
Screening CNC(=O)c1ccsc1NC(=O)C1CCCN1S(=O)(=O)c1cccs1 (configuration not stated) returned BAZ2B block -6%, G9a inh -28%, JMJD2A Tudor inh -10%, HP1b chromo inh -2% and PLK1 PBD inh -4%.
For O=C(/C=C/c1cccc(Br)c1)Nc1nn[nH]n1 the results were BAZ2B block 3%, G9a inh -2%, JMJD2A Tudor inh inconclusive, HP1b chromo inh -3%, PLK1 PBD inh -1% and 12-LOX inh -57%.
CCOc1ccccc1NC(=O)c1ccc(S(=O)(=O)N2CCOCC2)cc1 was read as BAZ2B block 2%, G9a inh 0%, JMJD2A Tudor inh -5%, HP1b chromo inh 40%, PLK1 PBD inh -1% and 12-LOX inh inconclusive.
For O=C(O)c1cccc(-c2ncccn2)c1 the results were 12-LOX inh -7%[12.5 µM].
Cc1cccc(C(=O)Nc2ccc(C(=O)N/N=C/c3ccco3)cc2)c1 was read as JMJD2A Tudor inh 45µM*, HP1b chromo inh inconclusive, PLK1 PBD inh 21µM* and 12-LOX inh -3%.
`COc1cccc(N2CCN(C(=O)CN(C)S(=O)(=O)c3ccc4c(c3)CCC(=O)N4)CC2)c1` gave BAZ2B block 0%, G9a inh inconclusive, JMJD2A Tudor inh -12%, HP1b chromo inh 16%, PLK1 PBD inh 5% and 12-LOX inh -15%.
